Compound activity (PubChem BioAssay)
Akt phos inh: Akt phosphorylation inhibition; Neuro2A IGF-stimulated pAkt S473 HTRF, 20 min; hits give low values; activity change, % for hits at 50 µM; actives 0.32% (n = 360,000); AID 651550; in the data active = activity change below about -80%; inconclusive = mostly about -51% to -80%; note: % is set by controls: 0 for no effect and ±100 for the full control effect
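Neuro2A cells in DMEM with 0.5% FBS, overnight at 37 deg C, given compound at single 50 µM final, then IGF (6 nM final) for 20 min at 37 deg C. Lysed; phospho-Akt Ser473 by HTRF after 24 h, 665/615 ratio.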
Menin MLL FP FL: inhibitors of human menin-MLL interaction, wild-type MLL peptide; 290,000 tested, under 10 active; Fluorescence polarization, fluorescein-MLL peptide displacement from menin; FP activity change, % at 61.4 µM; active = well fitted curve in the direction sought with a large enough effect in the polarisation, not every such curve was filed as active; inconclusive = small, poorly fitted or top-dose-only effect, or effect the other way, or a change in a side signal; inactive = no such curve, though single readings can be large or run the other way; the % refers to the polarisation; note: % of control where 0% means no effect
LDHA block: blocks human lactate dehydrogenase A; P00338; purified LDHA, NADH/diaphorase-resazurin fluorescence; hits give low values; activity change, % (values are at about 110 or 230 µM); actives 0.15% (n = 480,000); AID 1347041; in the data active = activity change below about -30%; inconclusive = mostly about -25% to -30%;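 note: plate controls were DMSO wells for no effect and wells without enzyme for full effect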
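LDH5 2 nM; NADH 0.06 mM, pyruvate 0.2 mM; 200 mM Tris pH 7.4, EDTA, Tween-20; 5 min RT. Detection: diaphorase 0.133 mg/mL + resazurin 37 µM, fluorescence ex540/em590 at 0 and 20 min; normalized to enzyme-free and DMSO wells.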
CXXC DNA block: blocks binding of human MLL CXXC domain to DNA | actives 0.037% (n = 290,000) | Q03164 | Potency, µM (highest dose often 115 µM), without a hit: at the top dose activity change, negative = inhibition, most hits filed as inhibitors | AID 2662 | MLL-CXXC / FITC-HOXA9 DNA fluorescence polarization; active = well fitted inhibition curve with a large enough effect in the polarisation, with a control signal flat, not every such curve was filed as active; inconclusive = small, poorly fitted or top-dose-only effect, or effect the other way, or a change in a side signal; inactive = no such curve, though single readings can be large or run the other way; the % refers to the polarisation; note: potency is the fitted concentration of half-maximal effect
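Fluorescence polarization: 7 uM MLL-CXXC (stock) preincubated 5 min with compounds, then 50 nM fluorescein-HOX-A9 DNA (stock) added; 30 min ambient. Buffer 50 mM Tris-HCl pH 7.5, 50 mM NaCl, 1 mM DTT, 0.05% BSA.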
IDH1 R132H inh: blocks human mutant IDH1 R132H enzyme | O75874 | IDH1-R132H enzyme, NADPH consumption, diaphorase/resazurin fluorescence | Potency, µM (doses to about 76.6 µM), for the others: at the top dose activity change, negative = inhibition, usual class: inhibitors | actives 0.093% (n = 390,000) | AID 602179; active = well fitted inhibition curve with a large enough effect; inconclusive = small, poorly fitted or top-dose-only effect; inactive = no such curve, though single readings can be large or run the other way; note: potency is the fitted concentration of half-maximal effect; % is set by controls: 0 for no effect and ±100 for the full control effect; nearly all actives have a fitted effect of over 65% in size
Target sequence (O75874 whole entry R132H, stated change not applied): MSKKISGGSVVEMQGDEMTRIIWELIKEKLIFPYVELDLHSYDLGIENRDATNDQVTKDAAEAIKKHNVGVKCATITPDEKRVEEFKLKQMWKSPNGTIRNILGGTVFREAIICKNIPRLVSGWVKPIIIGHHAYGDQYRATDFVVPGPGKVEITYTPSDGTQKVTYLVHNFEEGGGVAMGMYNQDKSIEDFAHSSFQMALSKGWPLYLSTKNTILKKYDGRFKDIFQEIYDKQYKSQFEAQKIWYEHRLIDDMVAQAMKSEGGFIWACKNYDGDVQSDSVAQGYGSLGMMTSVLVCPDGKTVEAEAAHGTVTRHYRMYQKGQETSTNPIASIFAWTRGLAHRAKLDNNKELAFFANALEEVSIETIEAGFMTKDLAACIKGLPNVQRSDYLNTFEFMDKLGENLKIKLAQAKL
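IDH1-R132H (0.5 ug/mL) preincubated 30 min with compound, then NADPH (0.016 mM) and alpha-KG (2 mM) added; 80 min at RT, pH 7.5. Remaining NADPH coupled via diaphorase/resazurin to fluorescence (540/590 nm); concentration-response curves normalized to no-enzyme control.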
Menin-MLL TR inh: menin-MLL binding inhibition, Texas Red mutant peptide; O00255; Menin + Texas Red MLL mutant peptide, fluorescence polarization; Potency, µM (series often up to 61.6 µM), for inactives: at the highest dose FP activity change, negative = inhibition, hits mostly inhibitors; actives 0.23% (n = 270,000); AID 1768; active = well fitted inhibition curve with a large enough effect in the polarisation, with a control signal flat, not every such curve was filed as active; inconclusive = small, poorly fitted or top-dose-only effect, or effect the other way, or a change in a side signal; inactive = no such curve, though single readings can be large or run the other way; the % refers to the polarisation; note: potency is the fitted concentration of half-maximal effect; % of control where 0% means no effect
Starred values were filed as active, the others as inactive. Most compounds without a hit are left out; they make up all but 0.54% or so of the library.

What do the screens show for `Cc1nc(SCc2cccc(Oc3ccccc3)c2)n[nH]1`?
Akt phos inh: -112%*; Menin MLL FP FL: 2; LDHA block: -11; CXXC DNA block: 6%; IDH1 R132H inh: -6%; Menin-MLL TR inh: 21%

What do the screens show for `Cc1cc(C)c2c3c(c(-c4ccccc4)n2n1)c(=O)n(C)c(=O)n3C`?
Akt phos inh: inactive; LDHA block: -8; IDH1 R132H inh: 11%

Results for Cc1ccc(OCCSCc2nc3ccccc3[nH]2)cc1 ?
Akt phos inh: -98%*; Menin MLL FP FL: -2; LDHA block: -3; CXXC DNA block: 1%; IDH1 R132H inh: 3%

How did O=C(COc1ccc(C(=S)N2CCOCC2)cc1)N1CCCC1 do in these assays?
Akt phos inh: -124%*; Menin MLL FP FL: 0; LDHA block: -8; CXXC DNA block: 0%; IDH1 R132H inh: -2%; Menin-MLL TR inh: 12%

How did C=CCSC1=N/C(=C\c2ccc3c(c2)OCO3)C(=O)S1 do in these assays?
Akt phos inh: inactive; Menin MLL FP FL: -1; LDHA block: 0; CXXC DNA block: -13%; IDH1 R132H inh: 1%; Menin-MLL TR inh: -1%

What do the screens show for `O=[N+]([O-])c1cc(S(=O)(=O)N2CCCCCC2)ccc1F`?
Akt phos inh: inactive; Menin MLL FP FL: -1; LDHA block: -4; CXXC DNA block: -7%; IDH1 R132H inh: 46µM*; Menin-MLL TR inh: 4%

How did COc1ccc(-c2csc(NC(=O)CSc3nnnn3C)n2)cc1OC do in these assays?
Akt phos inh: inactive; LDHA block: 0; IDH1 R132H inh: 3%

What do the screens show for `Cc1cc(C)n(Cc2ccc(C(=O)N/N=C/c3ccc(-c4ccc([N+](=O)[O-])cc4)o3)o2)n1`?
Akt phos inh: inactive; Menin MLL FP FL: 10; LDHA block: -65*; CXXC DNA block: -2%; IDH1 R132H inh: 3%; Menin-MLL TR inh: inconclusive

Results for CCn1c(C)c(C(C)=O)c2cc(OCC(O)CN3CCN(CCO)CC3)ccc21 (configuration not stated) ?
LDHA block: 6

How did O=c1c2[nH]c3ccccc3c2ncn1Cc1ccncc1 do in these assays?
Akt phos inh: -94%*; Menin MLL FP FL: -1; LDHA block: -2; CXXC DNA block: 1%; IDH1 R132H inh: 2%; Menin-MLL TR inh: -5%

What do the screens show for `Cc1onc(-c2c(F)cccc2Cl)c1C(=O)NCc1ccccn1`?
Akt phos inh: -109%*; Menin MLL FP FL: 1; LDHA block: -8; CXXC DNA block: 0%; IDH1 R132H inh: -3%; Menin-MLL TR inh: 2%

Results for Cc1cc(SCC(=O)Nc2ccc(F)c(F)c2F)nc2ccccc12 ?
LDHA block: -34*

What do the screens show for `CN(C)S(=O)(=O)c1cccc(N=C2NN=C(c3ccccc3)CS2)c1`?
Akt phos inh: inactive; Menin MLL FP FL: 0; LDHA block: -3; CXXC DNA block: -5%; IDH1 R132H inh: 40µM*; Menin-MLL TR inh: 0%

Results for Cc1cccc(N(CC(N)=O)C2SC(=O)NC2=O)c1 (configuration not stated) ?
Akt phos inh: -106%*; Menin MLL FP FL: 1; LDHA block: -2; CXXC DNA block: -6%; IDH1 R132H inh: -2%; Menin-MLL TR inh: -4%

How did COc1cccc(-c2nc(CS(=O)(=O)CC(=O)NCc3cccnc3)c(C)o2)c1 do in these assays?
LDHA block: -34*

Results for N#Cc1ccccc1S(=O)(=O)N1CCN(CC(O)CN2CCOCC2)CC1 (configuration not stated) ?
Akt phos inh: inactive; LDHA block: -45*; IDH1 R132H inh: 2%

How did O=C(CCc1ncc(-c2ccc(Cl)cc2Cl)o1)N1CCN(S(=O)(=O)c2ccccc2)CC1 do in these assays?
LDHA block: -8

What do the screens show for `Cn1nc(C(=O)N(C2CC2)C2CCCc3ccccc32)c2ccccc2c1=O` (configuration not stated)?
LDHA block: 1

What do the screens show for `O=C(CSc1nnc(Cc2cccs2)n1-c1ccccc1)NCc1ccc2c(c1)OCO2`?
Akt phos inh: -85%*; Menin MLL FP FL: 1; LDHA block: 3; CXXC DNA block: 5%; IDH1 R132H inh: 2%; Menin-MLL TR inh: -5%

Results for Cc1ccc(-c2cnc(CCC(=O)N3CCCN(Cc4ccc(F)cc4)CC3)o2)cc1C ?
LDHA block: 1

Results for CC(C)N1CC=C2C(C#N)=C(N)C(C#N)(C#N)C(c3ccccc3)C2C1 (configuration not stated) ?
Akt phos inh: inactive; Menin MLL FP FL: inconclusive; LDHA block: 9; CXXC DNA block: inconclusive; IDH1 R132H inh: inconclusive; Menin-MLL TR inh: -11%

Results for COc1ccc(C(C(=O)NC2CCCCC2)N(C(=O)CCCC(=O)Nc2ccccn2)c2ccc3c(c2)OCCO3)cc1 (configuration not stated) ?
Akt phos inh: inactive; Menin MLL FP FL: 2; LDHA block: -5; CXXC DNA block: 8%; IDH1 R132H inh: -5%

What do the screens show for `CN=c1scc(-c2cccs2)n1/N=C/c1ccccc1`?
LDHA block: 8

How did CCNc1cc(=O)n(C)c(=O)n1C do in these assays?
Akt phos inh: -122%*; Menin MLL FP FL: 1; LDHA block: -6; CXXC DNA block: 17%; IDH1 R132H inh: 2%; Menin-MLL TR inh: 10%

How did CC(C)CCN1CN(S(=O)(=O)c2cccs2)c2nc3ccccc3nc21 do in these assays?
Akt phos inh: -107%*; Menin MLL FP FL: 0; LDHA block: -3; CXXC DNA block: 15%; IDH1 R132H inh: -17%; Menin-MLL TR inh: 0%

How did FC(F)(F)c1cc(-c2ccccc2)nc(N2CCN(Cc3ccccc3)CC2)n1 do in these assays?
LDHA block: 7

What do the screens show for `CC(=O)Nc1ccc(C(=O)CSc2ncn(-c3ccccc3)n2)cc1`?
Akt phos inh: -120%*; Menin MLL FP FL: 5; LDHA block: -2; CXXC DNA block: 4%; IDH1 R132H inh: 2%; Menin-MLL TR inh: 0%

Results for CC1CCc2noc(NC(=O)c3cc(=O)c4cc(Br)ccc4o3)c2C1 (configuration not stated) ?
LDHA block: -39*
